Source: PubChem
An excerpt weighted towards active compounds, which were near 15% of everything screened.
TDP1 cell CPT – growth inhibition of DT40 Tdp1-/-;hTDP1 cells with camptothecin (screen for TDP1 inhibitors). chicken DT40 Tdp1-/-;hTDP1 cells + 20 nM CPT, ATP luminescence, 48 h. Potency, µM (highest dose often 46.2 µM), without a hit: top-dose activity change, negative = growth inhibition, hits mostly inhibitors. 12% of 420,000 active. AID 686979; also: nearly all actives have a fitted effect of over 55% in size
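Cell growth measured by CellTiter-Glo luminescence after a minimum 48 h, 37 C compound exposure with 20 nM CPT in Tdp1-knockout DT40 cells stably expressing hTDP1, seeded 400/well; qHTS titration format.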
VP16 counter – inhibits Gal4-VP16 luciferase reporter, ROR gamma counter-screen. Drosophila S2 Gal4-VP16 UAS-luciferase, luminescence, 20 h. Potency, µM (titrated, usually from 53.6 µM), for inactives: top-dose activity, negative = inhibition, actives largely listed as inhibitors. 3.5% of 310,000 active. AID 2546;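 also: Gal4-VP16 expression switched on by copper sulfate through the metallothionein promoter; nearly all actives have a fitted effect of over 50% in size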
DT40 TDP1 no CPT – qHTS for Inhibitors of human tyrosyl-DNA phosphodiesterase 1 (TDP1): qHTS in cells in absence of CPT; 15% of 420,000 active; Potency, µM (titrated, usually from 46.2 µM), without a hit: at the top dose activity change, negative = growth inhibition, actives largely listed as inhibitors; DT40 Tdp1-/- hTDP1 cells, no CPT, ATP luminescence, 48 h; also: nearly all actives have a fitted effect of over 55% in size
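Luminescent ATP content (CellTiter-Glo) served as the growth readout. Knockout chicken DT40 cells expressing human TDP1 were exposed to compounds without camptothecin for a minimum 48 hr at 37 °C.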
RORgamma inh – inhibitors of mouse ROR gamma transcriptional activity. Drosophila S2 Gal4-RORgamma UAS-luciferase reporter, 20 h. Potency, µM (highest dose often 53.6 µM), for inactives: top-dose activity change, negative = inhibition, actives largely listed as inhibitors. P51450. 5.4% of 310,000 active; also: nearly all actives have a fitted effect of over 60% in size
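Using a luciferase readout, inhibitors were identified by reduced reporter activity in Drosophila cells coexpressing a copper-inducible Gal4–ROR gamma fusion and UAS-driven Photinus luciferase, incubated 20 hr after 700 uM copper sulfate.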
ALOX12 inh – ALOX12 (human) lipoxygenase inhibition. P18054. purified 12hLO, xylenol orange hydroperoxide absorbance. Potency, µM (top dose mostly 108 µM), for inactives: at the top dose activity change, negative = inhibition, hits mostly inhibitors. 1.1% of 580,000 active. AID 1671190
Target sequence (P18054 whole entry, looked up): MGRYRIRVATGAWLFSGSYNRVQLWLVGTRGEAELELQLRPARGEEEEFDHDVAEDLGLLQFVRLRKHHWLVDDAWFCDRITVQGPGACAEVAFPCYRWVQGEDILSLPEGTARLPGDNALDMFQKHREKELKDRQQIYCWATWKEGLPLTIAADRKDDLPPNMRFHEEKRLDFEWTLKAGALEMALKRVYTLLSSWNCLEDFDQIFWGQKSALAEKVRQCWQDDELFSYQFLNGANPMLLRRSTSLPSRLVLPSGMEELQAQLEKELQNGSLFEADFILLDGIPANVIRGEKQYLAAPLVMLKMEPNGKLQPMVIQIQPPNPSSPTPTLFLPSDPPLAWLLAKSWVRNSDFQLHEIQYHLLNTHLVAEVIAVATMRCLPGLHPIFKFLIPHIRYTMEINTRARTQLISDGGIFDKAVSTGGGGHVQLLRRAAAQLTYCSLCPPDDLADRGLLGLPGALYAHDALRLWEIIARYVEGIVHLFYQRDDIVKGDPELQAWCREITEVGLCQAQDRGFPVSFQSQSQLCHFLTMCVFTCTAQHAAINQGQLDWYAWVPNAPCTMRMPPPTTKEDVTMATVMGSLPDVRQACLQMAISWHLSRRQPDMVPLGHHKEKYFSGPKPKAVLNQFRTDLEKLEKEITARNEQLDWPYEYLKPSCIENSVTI
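Hydroperoxide product was detected by ferrous iron/xylenol orange as the 573 to 405 nm absorbance ratio. Arachidonic acid at 40 uM (final) was turned over for 30 min at room temperature by 150 nM human 12hLO, pH 7.0 Hepes buffer, after 15 min compound preincubation.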
ELG1 DNA repair – ELG1-dependent DNA repair inhibition; 2.3% of 330,000 active; Potency, µM (top dose mostly 46.1 µM), for the others: top-dose activity change, negative = inhibition, actives largely listed as inhibitors; HEK293T ELG1-luciferase reporter, luminescence, 16 h; DNA damage induced by 5-fluorouridine; also: nearly all actives have a fitted effect of over 55% in size
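Reporter activity after DNA damage by 5-fluorouridine is monitored. Compound-treated cells incubate 16 hr at 37 °C, then ONE-Glo is added for 30 min before luminescence reading.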
Active calls of the source: *; [ ] = another dose, or the depositor's remark. Calls follow the shape of the dose curve; as a rule, active = well fitted curve in the direction sought with a large enough effect; inconclusive = small, poorly fitted or top-dose-only effect, or another doubt; inactive = no such curve, though single readings can be large; an effect the other way counts as inactive or inconclusive. % is scaled to controls: 0 for no effect and ±100 for the full control effect; potency is read from the fitted curve at half-maximal effect.

Screening Cc1nc(N2CCCCC2)c2c(C)c(C(=O)Nc3ccc4c(c3)OCCO4)sc2n1 returned TDP1 cell CPT inconclusive, VP16 counter -24%, DT40 TDP1 no CPT 4.1µM*, RORgamma inh 30%, ALOX12 inh -5% and ELG1 DNA repair 10µM*.
`Cn1cnnc1C1CCCN(S(=O)(=O)N2CCCCCC2)C1` (configuration not stated) gave ALOX12 inh 20%.
`Fc1ccc(-c2nc(-c3ccncc3)no2)cc1` gave ALOX12 inh -14%.
For CC1=C[C@@H](CN2CCC(C(N)=O)CC2)[C@H](C(C)C)C[C@H]1Cc1nnc(-c2ccc(C)cc2)o1 the results were ALOX12 inh 9%.
`O=c1c2ccccc2nc(/C=C/c2cc(Br)ccc2O)n1CCCO` gave TDP1 cell CPT inconclusive, VP16 counter -3%, DT40 TDP1 no CPT 16µM*, RORgamma inh -33%, ALOX12 inh inconclusive and ELG1 DNA repair inconclusive.
CC1=NN(C(=O)c2ccccc2Cl)C(O)(c2cccnc2)C1 (configuration not stated) was read as TDP1 cell CPT inconclusive, VP16 counter inconclusive, DT40 TDP1 no CPT 5.8µM*, RORgamma inh inconclusive, ALOX12 inh 42% and ELG1 DNA repair 2%.
For Cc1nc(N2CCN(c3ccccn3)CC2)c2c(C)c(C(=O)Nc3ccc(Cl)cc3)sc2n1 the results were TDP1 cell CPT inconclusive, VP16 counter -1%, DT40 TDP1 no CPT inconclusive, RORgamma inh -3%, ALOX12 inh 6% and ELG1 DNA repair 8.2µM*.
For CC(C)c1ccc(Nc2cc(C(=O)NC3CCCCC3)c3ccccc3n2)cc1 the results were TDP1 cell CPT 10µM*, DT40 TDP1 no CPT 21µM* and ALOX12 inh 1%.
For COc1cc(CC(=O)Nc2cccc(SC)c2)cc(OC)c1OC the results were TDP1 cell CPT inconclusive, VP16 counter inconclusive, DT40 TDP1 no CPT 10µM*, RORgamma inh inconclusive, ALOX12 inh 4% and ELG1 DNA repair inconclusive.
N/C(=N\O)c1ccc(NC(=O)c2ccc(Br)o2)cc1 was read as TDP1 cell CPT 18µM*, VP16 counter 0%, DT40 TDP1 no CPT inconclusive, RORgamma inh 15%, ALOX12 inh -4% and ELG1 DNA repair inconclusive.
Screening Cc1cc(C(=O)Nc2ccccc2C)n(-c2ccccc2)n1 returned TDP1 cell CPT 3%, VP16 counter -6%, DT40 TDP1 no CPT inconclusive, RORgamma inh 0%, ALOX12 inh 2% and ELG1 DNA repair 1%.
`C#CCOCCOCCOCCNc1nc(N2CCN(C(=O)CCCCCCCCCCNC(=O)[C@H]([C@@H](C)CC)n3cc(CCCCCN)nn3)CC2)nc(N2CCN(C(=O)CCCCCCCCCCNC(=O)[C@H](CCCCN)n3cc(CCCC(=O)O)nn3)CC2)n1` gave TDP1 cell CPT -21%, DT40 TDP1 no CPT -26% and ELG1 DNA repair 11%.
COc1ccc(CN(C)C(=O)c2ccc(OCC(=O)N3CCOCC3)c(OC)c2)cc1 was read as TDP1 cell CPT -18%, DT40 TDP1 no CPT -6%, ALOX12 inh 410% and ELG1 DNA repair 0%.
`C=CCC1(CC=C)CCCN1C(=O)C1CCC(=O)N(CCc2ccc(Cl)cc2)C1` (configuration not stated) gave TDP1 cell CPT 18µM*, VP16 counter 0%, DT40 TDP1 no CPT 13µM*, RORgamma inh inconclusive, ALOX12 inh 7% and ELG1 DNA repair -14%.
CS(=O)(=O)c1ccc2nc(NC(=O)c3cccs3)sc2c1 was read as TDP1 cell CPT 12µM*, VP16 counter 8.9µM*, DT40 TDP1 no CPT inconclusive, RORgamma inh 14µM*, ALOX12 inh 0% and ELG1 DNA repair inconclusive.
`Cc1ccc(CSc2nc3cccnc3n2Cc2ccc(C(=O)NCCc3ccccc3)cc2)cc1` gave TDP1 cell CPT -15%, DT40 TDP1 no CPT -7% and ALOX12 inh -17%.
For CC(NC(=O)CCC(=O)Nc1ccccc1O)c1ccccc1 (configuration not stated) the results were TDP1 cell CPT 3%, DT40 TDP1 no CPT -1% and ALOX12 inh 151%.
